High-throughput results from PubChem.
TRb SRC2 PPI = qHTS for Inhibitors of the Interaction of Thyroid Hormone Receptor and Steroid Receptor Coregulator 2 | Potency, µM (top dose mostly 106 µM), inactives show at the highest dose activity change, negative = inhibition, actives largely listed as inhibitors | AID 1469, 2008 | hit rate 0.065% among 280,000 | TRbeta-SRC2 peptide binding, fluorescence polarization; receptor liganded with 1 µM T3 | Thyroid hormone receptor beta (Homo sapiens), P10828;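 further: potency means the concentration at half of the fitted maximal effect; plate controls were bound peptide for no effect and peptide without receptor for full effect; nearly all actives have a fitted effect of over 50% in size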
Target sequence (P10828 whole entry, looked up): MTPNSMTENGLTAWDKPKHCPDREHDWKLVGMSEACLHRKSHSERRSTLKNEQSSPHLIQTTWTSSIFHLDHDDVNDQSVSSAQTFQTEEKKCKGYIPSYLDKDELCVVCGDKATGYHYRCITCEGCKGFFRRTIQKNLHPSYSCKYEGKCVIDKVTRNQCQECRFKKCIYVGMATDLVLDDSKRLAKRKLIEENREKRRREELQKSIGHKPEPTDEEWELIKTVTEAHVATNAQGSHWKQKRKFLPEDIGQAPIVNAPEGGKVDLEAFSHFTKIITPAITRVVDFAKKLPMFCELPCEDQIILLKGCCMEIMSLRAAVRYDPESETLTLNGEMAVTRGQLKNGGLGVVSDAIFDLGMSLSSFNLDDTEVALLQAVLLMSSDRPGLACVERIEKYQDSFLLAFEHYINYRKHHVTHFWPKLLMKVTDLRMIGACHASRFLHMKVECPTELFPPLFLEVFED
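Quantitative HTS by FP: 0.6 uM TRb LBD, 20 nM labeled SRC2 20-mer, 1 uM T3, 5% DMSO; 5 hr ambient incubation; % activity per concentration and potencies from concentration series.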
Tau FP inhib = qHTS for Inhibitors of Tau Fibril Formation, Fluorescence Polarization; Microtubule-associated protein tau (Homo sapiens), P10636; K18 P301L tau heparin fibrillization, Alexa594 FP, 6 h; Potency, µM (highest dose often 57.7 µM), inactives show at the top dose activity, negative = inhibition, usual class: inhibitors; hit rate 0.39% among 280,000; further: potency means the concentration at half of the fitted maximal effect; nearly all actives have a fitted effect of over 55% in size
Target sequence (P10636 561-689 P618L limits assumed): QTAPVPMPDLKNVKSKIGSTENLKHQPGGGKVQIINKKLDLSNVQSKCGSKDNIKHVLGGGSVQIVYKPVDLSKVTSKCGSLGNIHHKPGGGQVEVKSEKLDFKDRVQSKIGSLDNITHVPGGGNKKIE
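Recombinant K18 P301L […], labeled with Alexa 594 at 0.24 uM over 15 uM unlabeled; heparin inducer 20 uM final; 37 C, 6 hr; FP endpoint.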
Tau ThT inhib = qHTS for Inhibitors of Tau Fibril Formation, Thioflavin T Binding | Potency, µM (series often up to 57.4 µM), for inactives: at the top dose activity, negative = inhibition, usual class: inhibitors | hit rate 2.1% among 270,000 | recombinant tau K18 P301L, heparin-induced fibrillization, ThT fluorescence; further: potency means the concentration at half of the fitted maximal effect; nearly all actives have a fitted effect of over 55% in size
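Heparin-induced fibrillization of the P301L-mutant K18 repeat-domain fragment of human tau was followed by ThT binding in quantitative high-throughput format.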
TR SRC2 fluor cs = Total Fluorescence Counterscreen for Inhibitors of the Interaction of Thyroid Hormone Receptor and Steroid Receptor Coregulator 2; TRb/SRC2 Texas Red total fluorescence interference; Potency, µM (highest dose often 106 µM), without a hit: at the highest dose fluorescence change, negative = quenching; hit rate 0.29% among 280,000; active means well fitted curve in either direction with a large enough effect; inconclusive means small, poorly fitted or top-dose-only effect; further: potency means the concentration at half of the fitted maximal effect
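Human TRb ligand-binding domain at 0.6 uM with 20 nM Texas Red SRC2 peptide in Tris buffer containing 1 uM T3 and 5% DMSO, incubated with compound 5 h at ambient temperature. Total fluorescence (555/632 nm) calculated as parallel + 2 × perpendicular.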
PNC inhibitor = High Content Assay for Compounds that inhibit the Assembly of the Perinucleolar Compartment; hit rate 3.1% among 140,000; activity change (PNC), negative = inhibition, % at 10 µM; PC3M PTB-GFP, PNC prevalence imaging, 16 h; stronger effect = lower value; AID 2417, 2010;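 active means readout at or below -70, meaning at least 70% loss of cells showing the perinucleolar compartment, a nuclear body marking cancer cells; inconclusive means readout between -30 and a set limit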;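 further: plate controls were DMSO wells for no effect and camptothecin positive control wells for full effect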
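Read-out is percentage of cells bearing a perinucleolar compartment, from automated 20x imaging of fixed, Hoechst-stained PC3M PTB-GFP cells. Cells were seeded 4 h, then exposed 16 h to compound (23 nl of library stock) in duplicate plates.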
Tau fluor counter = Counterscreen qHTS for Inhibitors of Tau Fibril Formation, Fluorescence Polarization; tau K18 P301L Alexa594 fluorescence, heparin fibrillization; Potency, µM (titrated, usually from 57.7 µM), for the others: at the top dose activity change, negative = decrease; hit rate 0.93% among 280,000; AID 1463, 2008; further: potency means the concentration at half of the fitted maximal effect; nearly all actives have a fitted effect of over 55% in size
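Human tau K18 P301L (15 uM unlabeled, 0.24 uM Alexa 594-labeled) in 100 mM sodium acetate pH 7 with 20 uM heparin, 6 hr at 37 C. ThT 30 uM added, 1 hr ambient; Alexa 594 FP and total fluorescence read at 555/632 nm.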
* = called active by the depositor; ? = inconclusive; · = no result shown; [ ] = remark or other dose. Shown are actives, neighbours in structure and some others; about 4.6% of the full set was active somewhere. Unless noted, the call rests on the fitted dose curve; in most records, active means well fitted curve in the direction sought with a large enough effect; inconclusive means small, poorly fitted or top-dose-only effect, or another doubt; inactive means no such curve, though single readings can be large; an effect the other way counts as inactive or inconclusive. Unless noted, on the % scale 0 is the no-effect control and ±100 the full control effect.

SMILES	TRb SRC2 PPI	Tau FP inhib	Tau ThT inhib	TR SRC2 fluor cs	PNC inhibitor	Tau fluor counter
Cc1oc(-c2ccccc2F)nc1CSCC(=O)NCCc1ccccc1	-28%	3%	?	0.13µM*[quencher]	·	-18%
CCCCN(CC)C(=O)Cc1cn(C)c2ccccc12	0%	4%	-9%	2%	0	-10%
Cc1cc(N2CCCCC2)nc2ccc(NC(=O)/C=C/c3ccc(OCCC(C)C)cc3)cc12	-3%	?	?	0%	·	?
Cc1nc2ccccc2c2nc(NC(=O)Cc3ccccc3)nn12	-16%	-6%	-3%	2%	21	-2%
CCOc1ccccc1-c1nc2c([nH]1)c(=O)n(C)c(=O)n2C	-7%	1%	-11%	-1%	-27	-3%
Cc1cc2c(c(N3CCOCC3)n1)C(=O)OC2	3%	1%	-3%	0%	?	-7%
CC[C@@H](c1ccccc1)n1c(=O)n2n(c1=O)[C@H]1[C@H](O)[C@H]3O[C@@H]3/C(=N/OC/C=C(\C)CCC=C(C)C)[C@@H]1CC2	-1%[11.2 µM]	-4%[11.6 µM]	-4%[11.5 µM]	0%[11.2 µM]	·	-1%[11.6 µM]
COc1ccccc1NS(=O)(=O)c1cc(NC(=S)Nc2cc(C)cc(C)c2)ccc1Cl	-12%	?	-7%	?	21	32µM*[quencher]
COc1cc(NC(=S)NCc2cccnc2)cc(OC)c1	7%	-1%	13%	-2%	-92*	7%
Cc1cccc(NC(=O)C2C3C=CC(C4CC34)C2C(=O)O)c1 (stereo not given)	1%	-15%	-13%	-2%	-119*	-5%
CCCn1c(SCC(=O)Nc2sc(C)c(C)c2C#N)nnc1C(C)C	-6%	-11%	?	-7%	?	-16%
COCCNC(=O)COC(=O)C1=Cc2ccccc2OC1	-3%	1%	-8%	-1%	·	-5%
CCN(CC)S(=O)(=O)c1cccc(C(=O)N/N=C/c2ccc(O)c(O)c2O)c1	-5%	8.9µM*	3.2µM*	-28%	12	?
O=C(NNc1ccc([N+](=O)[O-])cc1)c1ccccc1Cl	9%	2%	12%	-3%	·	9%
CCOc1cc(/C=C/c2ccc3cccc([N+](=O)[O-])c3n2)ccc1OCC(=O)N(C)C	-15%	5%	7.1µM*	-7%	·	-24%
c1cc(Nc2cccc3nccnc23)c2nccnc2c1	-5%	-3%	5µM*	-4%	·	-28%
CC(C)c1ccc(NC(=O)Cn2cc(S(=O)(=O)N3CCN(c4ccccc4F)CC3)c3ccccc3c2=O)cc1	-4%	?	-2%	-1%	·	-14%
CC/C(=N\n1nnnc1Nc1ccccc1)c1ccccc1	-1%	-9%	-4%	-1%	-100*	-25%
CCc1ccc(NS(=O)(=O)c2ccc3[nH]cc(C(=O)NCCc4ccccc4)c(=O)c3c2)cc1	-4%	?	8%	1%	·	1%
CCOC(=O)/C=C/C(=O)Nc1cccc([N+](=O)[O-])c1	6%	7%	1%	1%	4	2%
CN1CCN(NS(=O)(=O)c2ccc(Cl)s2)CC1	2%	?	18µM*	1%	36	-25%
COc1ccccc1Nc1nc(-c2sc(NC(=O)c3ccc([N+](=O)[O-])cc3)nc2C)cs1	-3%	?	3.5µM*	-1%	30	10µM*[quencher]
Cc1cccc(NCCNc2cccc(C)c2)c1	2%	15%	?	1%	8	?
COc1ccc(N=C2NN=C(c3c(C)[nH]c4ccccc34)CS2)cc1	-1%	-17%	?	-4%	-21	25µM*[quencher]
COC(=O)CSc1nc(C)c(Oc2ccccc2)c(=O)[nH]1	-7%	-3%	-8%	-1%	20	-4%
SMILES	TRb SRC2 PPI	Tau FP inhib	Tau ThT inhib	TR SRC2 fluor cs	PNC inhibitor	Tau fluor counter
COC(=O)C1=NOC2(C=C(Br)C(OC)=C(Br)C2=O)C1 (stereo not given)	6%[11.2 µM]	?	4µM*	-1%[11.2 µM]	·	-23%[11.6 µM]
CCN(CC)CCCNC(=O)c1nn(C)c2c1CS(=O)(=O)c1ccccc1-2	-1%	-6%	-10%	?	·	-9%
CCc1cccc2c1NC1(CCCC1)CC2C (stereo not given)	28µM*	-10%	?	?	·	-22%
COC(=O)c1sccc1S(=O)(=O)N(CC(=O)Nc1cc(F)ccc1F)c1ccc(C)c(C)c1	-8%	-11%	-13%	7%	·	?
CC(C)N1CC=C2C(C#N)=C(N)C(C#N)(C#N)C(c3ccccc3)C2C1 (stereo not given)	-10%	?	?	5%	-107*	-18%
Cn1cccc1/C=C1\SC(=S)N(NC(=O)c2ccccc2Cl)C1=O	3%	5%	11µM*	-1%	16	-26%
COC(=O)NNC(=O)COc1ccc2ccccc2c1Br	-5%[53 µM]	-5%	-5%	0%[53 µM]	-82*	6%
Cc1ccc(S(=O)(=O)N/N=C2/CCCCC2C2CCCCC2)cc1[N+](=O)[O-] (stereo not given)	4%	7%	-15%	-2%	-26	?
CCCn1cc(S(=O)(=O)c2cccc(Cl)c2)c(=O)c2cc(F)c(N3CCN(CC)CC3)cc21	-26%	3%	6%	112µM*[quencher]	·	5%
Cc1ccc(CCNC(=O)c2ccc(CS(=O)(=O)Cc3ccc(Cl)cc3)o2)cc1	-2%	-8%	-14%	-6%	·	-16%
Cc1ccc(C(=O)n2nc(-n3cccc3)c3c(C)cc(C)nc32)cc1	3%	4%	-6%	-4%	·	1%
O=C1/C(=C/c2ccc(C(=O)O)cc2)CCC/C1=C\c1ccc(C(=O)O)cc1	4%	?	10µM*	0%	-93*	-9%
CC1SC(c2ccccc2Cl)NC1=O (stereo not given)	5%	3%	-3%	0%	?	-3%
NC(=O)CC[C@H](NC(=O)c1ccc(F)cc1)C(=O)OCC(=O)Nc1c(F)c(F)c(F)c(F)c1F	3%	-1%	2%	2%	-92*	3%
CC1=C(C(=O)NCc2ccco2)C2(CCC(C)CC2)OC1=O (stereo not given)	-1%	7%	1%	-3%	7	-5%
